Here are results for seven compounds from PubChem BioAssay (EPA / NIEHS).

By AC50 is commonly meant the concentration giving half of the maximal activity seen.

Records with an inconclusive call do not appear. Calls of active or inactive are those of the source. How the source made its calls, unless noted: active means hit-call score of the fitted dose curve at least 0.9, where 1 is the maximum; inactive means score below 0.9.

The nature of assay [1]: BSK_3C_Proliferation: Cell Proliferation Assessment in the BioMAP Diversity Plus: 3C Assay (AID 2283006).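 On AC50: potency may reflect either rise or fall in cell number versus DMSO.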 Particulars: primary human endothelial cells (HUVEC). The method, boiled down:
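Human umbilical vein endothelial cells were grown sub-confluent and exposed to chemical for 48 h, then fixed with 10% TCA and stained with 0.1% sulforhodamine B; absorbance at 560 nm gave relative cell number, fitted bidirectionally against DMSO baseline.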

For assay [2], the target named is Nuclear receptor subfamily 1 group I member 2 (Homo sapiens) (UniProt O75469). Description: ATG_PXR_TRANS: Attagene TRANS-FACTORIAL HepG2 Assay for human Pregnane X Receptor (PXR) (AID 2283008; active means hit-call score of the fitted dose curve at least 0.9, where 1 is the maximum). In short, it runs like this: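 Measures mRNA induction of a GAL4-UAS-driven reporter in human HepG2 cells transiently expressing PXR fused to Gal4, following 24 h treatment. DMSO served as negative control and baseline.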
Sequence of Nuclear receptor subfamily 1 group I member 2 (Homo sapiens) (O75469 whole entry, looked up, the tested form may be a part): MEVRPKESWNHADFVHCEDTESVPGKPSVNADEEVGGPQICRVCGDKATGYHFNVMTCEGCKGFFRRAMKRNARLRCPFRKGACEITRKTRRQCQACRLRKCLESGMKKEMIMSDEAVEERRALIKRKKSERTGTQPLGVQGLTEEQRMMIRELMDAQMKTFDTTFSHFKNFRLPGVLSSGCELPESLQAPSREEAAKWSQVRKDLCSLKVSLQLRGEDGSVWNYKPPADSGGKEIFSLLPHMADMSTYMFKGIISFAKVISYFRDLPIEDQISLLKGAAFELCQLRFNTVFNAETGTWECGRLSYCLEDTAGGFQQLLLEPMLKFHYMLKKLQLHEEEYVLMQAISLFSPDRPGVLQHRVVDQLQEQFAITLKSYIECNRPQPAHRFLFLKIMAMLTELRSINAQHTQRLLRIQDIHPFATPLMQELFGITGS

Assay [3] deals with human RAR-related Orphan Receptor gamma (RORg), RORC (gene 6097) (UniProt P51449). Nature of the assay: ATG_RORg_TRANS: Attagene TRANS-FACTORIAL HepG2 Assay for human RAR-related Orphan Receptor gamma (RORg) (AID 2283011; active means hit-call score of the fitted dose curve at least 0.9, where 1 is the maximum). In short, it runs like this: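 Readout: reporter transcript induction (RT-PCR, fluorescent primer extension, capillary electrophoresis) after 24 h compound exposure of transiently transfected HepG2 cells carrying a RORg-Gal4 chimera and GAL4-UAS reporters; DMSO served as baseline, with increasing signal fitted.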
Sequence of human RAR-related Orphan Receptor gamma (RORg), RORC (gene 6097) (P51449 whole entry, looked up, the tested form may be a part): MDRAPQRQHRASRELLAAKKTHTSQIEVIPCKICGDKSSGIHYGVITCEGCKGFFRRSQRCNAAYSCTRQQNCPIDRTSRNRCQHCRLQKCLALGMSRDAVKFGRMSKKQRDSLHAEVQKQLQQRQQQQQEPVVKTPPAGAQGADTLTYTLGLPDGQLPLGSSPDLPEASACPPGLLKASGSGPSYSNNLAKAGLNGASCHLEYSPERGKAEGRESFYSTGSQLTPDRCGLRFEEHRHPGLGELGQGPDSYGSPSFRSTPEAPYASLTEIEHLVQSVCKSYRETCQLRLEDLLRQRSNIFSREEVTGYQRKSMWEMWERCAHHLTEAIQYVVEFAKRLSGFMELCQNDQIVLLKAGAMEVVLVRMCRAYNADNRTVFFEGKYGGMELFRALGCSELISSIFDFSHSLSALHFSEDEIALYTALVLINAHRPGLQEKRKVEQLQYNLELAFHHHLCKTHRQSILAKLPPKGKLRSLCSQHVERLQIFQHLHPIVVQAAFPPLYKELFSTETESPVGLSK

Read-out in assay [4]: E-selectin (Homo sapiens) (UniProt P16581)
Nature of the assay: BSK_3C_Eselectin: BioMAP Diversity Plus: 3C Assay for Eselectin Biomarker Activity (AID 2283015).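 On outcome: cell surface E-selectin protein quantified by ELISA 24 h after dosing.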 Particulars: primary human endothelial cells (HUVEC); actives raise or lower the signal. In short, it runs like this: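 Primary human umbilical vein endothelial cells (3C system) were dosed with chemical and cell-surface E-selectin measured by ELISA 24 h later. Bidirectional curve fitting used DMSO as negative control and baseline.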

Read-out in assay [5]: Interleukin-1 alpha (IL1a), IL1A (gene 3552)
Description: BSK_BE3C_IL1a: BioMAP Diversity Plus: BE3C Assay for Interleukin-1 alpha (IL1a) Biomarker Activity (AID 2283016). As to conditions: primary human bronchial epithelial cells; actives raise or lower the signal. In short, it runs like this:
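Human primary bronchial epithelial cells (BE3C system) were dosed with compound and IL-1a measured by ELISA 24 h later. Activity was fitted bidirectionally against DMSO baseline; cytotoxicity was tracked in parallel cultures by SRB total-protein staining.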

Read-out in assay [6]: Monocyte Chemoattractant Protein-1 (MCP1), CCL2 (gene 6347)
Nature of the assay: BSK_3C_MCP1: BioMAP Diversity Plus: 3C Assay for Monocyte Chemoattractant Protein-1 (MCP1) Biomarker Activity (AID 2283017). Particulars: primary human endothelial cells (HUVEC); actives raise or lower the signal. In short, it runs like this:
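Primary human umbilical vein endothelial cells (3C system) were exposed to test chemical for 24 h, after which MCP-1 was quantified by ELISA. Activity was fitted bidirectionally against DMSO as negative control and baseline.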

Read-out in assay [7]: Monocyte Chemoattractant Protein-1 (MCP1), CCL2 (gene 6347)
Nature of the assay: BSK_4H_MCP1: BioMAP Diversity Plus: 4H Assay for Monocyte Chemoattractant Protein-1 (MCP1) Biomarker Activity (AID 2283018). Particulars: primary human endothelial cells (HUVEC); actives raise or lower the signal. The method, boiled down: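 Human umbilical vein endothelial cells (4H system) dosed with chemical; MCP-1 measured by ELISA 24 h after dosing. Bidirectional curve fitting against DMSO negative control as baseline; parallel SRB total-protein staining tracks overt cytotoxicity.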

Read-out in assay [8]: Human Leukocyte Antigen - DR isotype (HLADR), HLA-DRA (gene 3122)
Nature of the assay: BSK_3C_HLADR: BioMAP Diversity Plus: 3C Assay for Human Leukocyte Antigen - DR isotype (HLADR) Biomarker Activity (AID 2283019).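 On outcome: ELISA of cell-surface HLA-DR on HUVEC 24 h after dosing.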 As to conditions: primary human endothelial cells (HUVEC); actives raise or lower the signal. The method, boiled down:
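Primary human umbilical vein endothelial cells (3C system) were dosed with compound and cell-surface HLA-DR was quantified by ELISA at 24 h. Activity was fitted bidirectionally against DMSO as negative control and baseline.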

Read-out in assay [9]: Interleukin-8 (IL8), CXCL8 (gene 3576)
Nature of the assay: BSK_3C_IL8: BioMAP Diversity Plus: 3C Assay for Interleukin-8 (IL8) Biomarker Activity (AID 2283020). As to conditions: primary human endothelial cells (HUVEC); actives raise or lower the signal. In short, it runs like this:
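Primary human umbilical vein endothelial cells (3C system) were exposed to test chemical for 24 h, then IL-8 was quantified by ELISA. Responses were fitted bidirectionally against DMSO vehicle as baseline.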

Read-out in assay [10]: Intercellular Adhesion Molecule 1 (ICAM1), ICAM1 (gene 3383)
Description: BSK_3C_ICAM1: BioMAP Diversity Plus: 3C Assay for Intercellular Adhesion Molecule 1 (ICAM1) Biomarker Activity (AID 2283003). Particulars: primary human endothelial cells (HUVEC); actives raise or lower the signal. The method, boiled down:
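Primary human umbilical vein endothelial cells in the BioMAP 3C system were exposed to chemicals for 24 h, then ICAM-1 was quantified by ELISA. Activity was fitted bidirectionally against the DMSO negative control baseline.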

Assay [11] deals with Retinoic acid receptor alpha (Homo sapiens) (UniProt P10276). Nature of the assay: ATG_RARa_TRANS: Attagene TRANS-FACTORIAL HepG2 Assay for human Retinoic Acid Receptor alpha (RARa) (AID 2283005; active means hit-call score of the fitted dose curve at least 0.9, where 1 is the maximum). The method, boiled down:
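HepG2 transiently transfected with multiplex GAL4-UAS reporter units including a human RARa–GAL4 chimera; 24 h compound exposure. Reporter mRNA quantified by RT-PCR, 6-FAM labeling and capillary electrophoresis; gain of signal versus DMSO.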

For assay [12], the target named is human Retinoic Acid Receptor gamma (RARg), RARG (gene 5916) (UniProt P13631). Nature of the assay: ATG_RARg_TRANS: Attagene TRANS-FACTORIAL HepG2 Assay for human Retinoic Acid Receptor gamma (RARg) (AID 2283009; active means hit-call score of the fitted dose curve at least 0.9, where 1 is the maximum). In short, it runs like this: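 HepG2 cells transiently transfected with multiplexed reporter units expressing chimeric RARg-GAL4 and GAL4-UAS-driven reporters; 24 h compound exposure. Reporter mRNA quantified by RT-PCR with fluorescent labelling and capillary electrophoresis; gain-of-signal fitted relative to DMSO baseline.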

Assay [13] addresses Retinoic acid receptor RXR-alpha (Homo sapiens) (UniProt P19793). Nature of the assay: ATG_RXRa_TRANS: Attagene TRANS-FACTORIAL HepG2 Assay for human Retinoid X Receptor alpha (RXRa) (AID 2283012; active means hit-call score of the fitted dose curve at least 0.9, where 1 is the maximum). The method, boiled down: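 HepG2 cells transiently transfected with multiplexed GAL4-UAS reporter units and chimeric NR-GAL4 fusions, dosed 24 h. Reporter mRNA measured by RT-PCR, FAM labelling, HpaI digestion and capillary electrophoresis; gain-of-signal fitted relative to DMSO baseline.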

In assay [14] the target is human Retinoid X Receptor beta (RXRb), RXRB (gene 6257) (UniProt P28702). Description: ATG_RXRb_TRANS: Attagene TRANS-FACTORIAL HepG2 Assay for human Retinoid X Receptor beta (RXRb) (AID 2283013; active means hit-call score of the fitted dose curve at least 0.9, where 1 is the maximum). In short, it runs like this:
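HepG2 cells transiently transfected with multiplexed reporter units driven by GAL4-UAS and exogenous chimeric NR-Gal4 proteins; treated 24 h. Reporter mRNA measured by RT-PCR, 6-FAM labelling and capillary electrophoresis; gain-of-signal fitted versus DMSO baseline.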

The target of assay [15] is human Peroxisome Proliferator-activated Receptor delta (PPARd), PPARD (gene 5467) (UniProt Q03181). Description: ATG_PPARd_TRANS: Attagene TRANS-FACTORIAL HepG2 Assay for human Peroxisome Proliferator-activated Receptor delta (PPARd) (AID 2283002; active means hit-call score of the fitted dose curve at least 0.9, where 1 is the maximum). In short, it runs like this: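 HepG2 cells transiently transfected with GAL4-UAS multiplexed reporter units driven by exogenous chimeric NR-GAL4 proteins; 24 h compound exposure. Reporter mRNA measured by RT-PCR, 6-FAM primer extension, HpaI digestion and capillary electrophoresis; gain of signal fitted relative to DMSO.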
Sequence of human Peroxisome Proliferator-activated Receptor delta (PPARd), PPARD (gene 5467) (Q03181 whole entry, looked up, the tested form may be a part): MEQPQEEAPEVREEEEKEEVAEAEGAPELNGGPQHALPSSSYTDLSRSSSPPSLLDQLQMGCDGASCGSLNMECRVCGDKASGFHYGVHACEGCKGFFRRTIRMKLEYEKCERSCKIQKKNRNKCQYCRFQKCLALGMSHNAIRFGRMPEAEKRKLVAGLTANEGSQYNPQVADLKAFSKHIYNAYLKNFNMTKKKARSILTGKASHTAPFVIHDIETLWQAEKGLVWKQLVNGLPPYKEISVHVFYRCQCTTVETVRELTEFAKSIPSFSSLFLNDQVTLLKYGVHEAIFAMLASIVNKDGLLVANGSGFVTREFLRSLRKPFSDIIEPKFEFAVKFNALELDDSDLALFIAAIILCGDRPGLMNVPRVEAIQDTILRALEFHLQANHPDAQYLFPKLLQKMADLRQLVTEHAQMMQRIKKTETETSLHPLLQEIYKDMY

In assay [16] the target is human Peroxisome Proliferator-activated Receptor alpha (PPARa), PPARA (gene 5465) (UniProt Q07869). Description: ATG_PPARa_TRANS: Attagene TRANS-FACTORIAL HepG2 Assay for human Peroxisome Proliferator-activated Receptor alpha (PPARa) (AID 2283001; active means hit-call score of the fitted dose curve at least 0.9, where 1 is the maximum). The method, boiled down: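 Measures transcriptional activity of an exogenous chimeric PPARa-Gal4 protein in transiently transfected HepG2 cells after 24 h dosing. Reporter mRNA quantified via RT-PCR and capillary electrophoresis; DMSO served as negative control.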
Sequence of human Peroxisome Proliferator-activated Receptor alpha (PPARa), PPARA (gene 5465) (Q07869 whole entry, looked up, the tested form may be a part): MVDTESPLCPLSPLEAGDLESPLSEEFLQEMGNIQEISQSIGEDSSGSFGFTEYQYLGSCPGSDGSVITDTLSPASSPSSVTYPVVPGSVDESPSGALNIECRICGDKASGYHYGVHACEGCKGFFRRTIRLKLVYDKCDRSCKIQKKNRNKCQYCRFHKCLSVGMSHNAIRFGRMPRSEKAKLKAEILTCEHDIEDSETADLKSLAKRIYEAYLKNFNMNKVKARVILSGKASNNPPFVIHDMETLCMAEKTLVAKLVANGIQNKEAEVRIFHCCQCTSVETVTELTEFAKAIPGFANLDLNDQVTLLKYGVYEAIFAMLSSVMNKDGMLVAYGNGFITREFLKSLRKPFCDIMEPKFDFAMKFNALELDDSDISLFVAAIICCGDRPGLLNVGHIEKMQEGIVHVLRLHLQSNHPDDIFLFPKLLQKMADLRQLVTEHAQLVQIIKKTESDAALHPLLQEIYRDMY

Assay [17] has as its target human RAR-related Orphan Receptor beta (RORb), RORB (gene 6096) (UniProt Q92753). Description: ATG_RORb_TRANS: Attagene TRANS-FACTORIAL HepG2 Assay for human RAR-related Orphan Receptor beta (RORb) (AID 2283010; active means hit-call score of the fitted dose curve at least 0.9, where 1 is the maximum). In short, it runs like this: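 HepG2 cells were transiently transfected with multiplexed GAL4-UAS reporter units expressing chimeric nuclear receptor–GAL4 proteins, then dosed for 24 h. Reporter mRNA was quantified by RT-PCR with fluorescent labelling and capillary electrophoresis; gain of signal was fitted relative to DMSO.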

Read-out in assay [18]: Monokine induced gamma interferon (MIG), CXCL9 (gene 4283)
Description: BSK_3C_MIG: BioMAP Diversity Plus: 3C Assay for Monokine induced gamma interferon (MIG) Biomarker Activity (AID 2283021). Particulars: primary human endothelial cells (HUVEC); actives raise or lower the signal. In short, it runs like this:
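Primary human umbilical vein endothelial cells in the 3C system were exposed to chemical for 24 h, after which MIG was quantified by ELISA. Activity was fitted bidirectionally against DMSO as negative control and baseline.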

In assay [19] the target is human Thyroid Receptor alpha (THRa1), THRA (gene 7067) (UniProt P10827). Description: ATG_THRa1_TRANS: Attagene TRANS-FACTORIAL HepG2 Assay for human Thyroid Receptor alpha (THRa1) (AID 2283014; active means hit-call score of the fitted dose curve at least 0.9, where 1 is the maximum). In short, it runs like this:
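HepG2 cells transiently transfected with multiplexed GAL4-UAS reporter units for exogenous chimeric THRa1-Gal4; reporter mRNA measured 24 h after dosing by RT-PCR, 6-FAM labelling, HpaI digestion and capillary electrophoresis. Gain-of-signal fitted versus DMSO baseline.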

Sequence of human RAR-related Orphan Receptor beta (RORb), RORB (gene 6096) (Q92753 whole entry, looked up, the tested form may be a part): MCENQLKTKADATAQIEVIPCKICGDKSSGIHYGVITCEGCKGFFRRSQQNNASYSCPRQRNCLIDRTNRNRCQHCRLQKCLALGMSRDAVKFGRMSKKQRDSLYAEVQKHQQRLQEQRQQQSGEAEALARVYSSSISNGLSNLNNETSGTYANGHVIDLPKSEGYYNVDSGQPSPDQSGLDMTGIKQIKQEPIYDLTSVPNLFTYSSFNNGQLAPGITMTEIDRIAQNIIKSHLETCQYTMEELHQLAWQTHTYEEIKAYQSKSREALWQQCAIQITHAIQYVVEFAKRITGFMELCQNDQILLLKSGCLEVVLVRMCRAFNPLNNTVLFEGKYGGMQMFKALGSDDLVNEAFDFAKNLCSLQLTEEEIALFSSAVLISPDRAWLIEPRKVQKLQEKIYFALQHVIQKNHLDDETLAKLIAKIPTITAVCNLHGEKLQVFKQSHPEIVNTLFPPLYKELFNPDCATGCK
Sequence of E-selectin (Homo sapiens) (P16581 whole entry, looked up): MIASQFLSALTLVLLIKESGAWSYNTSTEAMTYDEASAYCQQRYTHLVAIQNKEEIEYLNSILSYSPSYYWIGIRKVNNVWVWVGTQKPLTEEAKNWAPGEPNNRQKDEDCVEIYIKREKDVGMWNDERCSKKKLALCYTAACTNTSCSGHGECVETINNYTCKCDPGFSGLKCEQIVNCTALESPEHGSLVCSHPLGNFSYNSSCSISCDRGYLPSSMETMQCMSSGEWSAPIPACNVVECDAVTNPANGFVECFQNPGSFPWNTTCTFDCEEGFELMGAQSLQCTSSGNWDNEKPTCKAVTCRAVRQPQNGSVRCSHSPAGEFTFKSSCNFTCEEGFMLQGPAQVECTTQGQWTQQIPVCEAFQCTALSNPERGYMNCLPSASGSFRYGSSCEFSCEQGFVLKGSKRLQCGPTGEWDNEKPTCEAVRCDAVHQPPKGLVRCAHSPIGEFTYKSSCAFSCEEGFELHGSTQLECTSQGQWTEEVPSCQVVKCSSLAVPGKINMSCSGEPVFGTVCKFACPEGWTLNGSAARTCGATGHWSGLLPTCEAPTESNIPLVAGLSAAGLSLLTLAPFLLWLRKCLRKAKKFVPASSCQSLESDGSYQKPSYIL
Sequence of Retinoic acid receptor alpha (Homo sapiens) (P10276 whole entry, looked up, the tested form may be a part): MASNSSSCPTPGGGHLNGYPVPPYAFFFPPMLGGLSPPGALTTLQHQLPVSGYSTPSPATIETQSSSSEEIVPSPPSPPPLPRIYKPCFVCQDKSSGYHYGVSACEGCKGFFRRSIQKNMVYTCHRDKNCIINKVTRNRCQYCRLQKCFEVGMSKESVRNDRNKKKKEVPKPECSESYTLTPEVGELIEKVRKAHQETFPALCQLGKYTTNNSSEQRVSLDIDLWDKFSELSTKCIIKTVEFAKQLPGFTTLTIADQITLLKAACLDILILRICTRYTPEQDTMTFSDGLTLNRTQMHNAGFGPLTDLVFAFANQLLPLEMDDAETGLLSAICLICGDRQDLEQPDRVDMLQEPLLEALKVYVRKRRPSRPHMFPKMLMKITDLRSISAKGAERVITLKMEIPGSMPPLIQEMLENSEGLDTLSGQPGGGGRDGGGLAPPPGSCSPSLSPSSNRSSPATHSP
Sequence of Retinoic acid receptor RXR-alpha (Homo sapiens) (P19793 whole entry, looked up, the tested form may be a part): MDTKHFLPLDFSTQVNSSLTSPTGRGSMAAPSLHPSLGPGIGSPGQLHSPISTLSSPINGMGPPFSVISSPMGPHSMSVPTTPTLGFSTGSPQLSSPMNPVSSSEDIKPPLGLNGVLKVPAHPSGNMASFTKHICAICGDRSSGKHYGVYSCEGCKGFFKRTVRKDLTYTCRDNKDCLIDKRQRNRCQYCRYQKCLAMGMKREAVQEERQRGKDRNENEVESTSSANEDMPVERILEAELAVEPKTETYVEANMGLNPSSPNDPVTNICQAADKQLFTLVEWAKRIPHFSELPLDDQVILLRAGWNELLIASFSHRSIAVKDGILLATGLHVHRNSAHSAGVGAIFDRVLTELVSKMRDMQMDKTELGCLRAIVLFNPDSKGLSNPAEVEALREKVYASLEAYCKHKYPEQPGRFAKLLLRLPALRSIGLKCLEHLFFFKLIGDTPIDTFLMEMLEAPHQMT
Sequence of human Thyroid Receptor alpha (THRa1), THRA (gene 7067) (P10827 whole entry, looked up, the tested form may be a part): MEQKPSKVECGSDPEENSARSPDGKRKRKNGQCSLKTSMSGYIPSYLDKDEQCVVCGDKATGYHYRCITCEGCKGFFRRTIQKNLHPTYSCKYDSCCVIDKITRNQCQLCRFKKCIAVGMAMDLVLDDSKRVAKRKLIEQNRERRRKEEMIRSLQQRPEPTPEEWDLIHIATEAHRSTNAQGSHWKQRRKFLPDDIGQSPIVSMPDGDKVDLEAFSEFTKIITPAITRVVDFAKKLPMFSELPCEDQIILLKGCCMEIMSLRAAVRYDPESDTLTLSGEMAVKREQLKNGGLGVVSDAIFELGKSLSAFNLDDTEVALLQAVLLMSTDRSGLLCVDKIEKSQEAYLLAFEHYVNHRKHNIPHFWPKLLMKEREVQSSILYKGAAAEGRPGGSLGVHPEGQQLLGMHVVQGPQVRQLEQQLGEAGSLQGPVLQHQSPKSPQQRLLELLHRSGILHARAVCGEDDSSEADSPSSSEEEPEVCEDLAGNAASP
Sequence of human Retinoid X Receptor beta (RXRb), RXRB (gene 6257) (P28702 whole entry, looked up, the tested form may be a part): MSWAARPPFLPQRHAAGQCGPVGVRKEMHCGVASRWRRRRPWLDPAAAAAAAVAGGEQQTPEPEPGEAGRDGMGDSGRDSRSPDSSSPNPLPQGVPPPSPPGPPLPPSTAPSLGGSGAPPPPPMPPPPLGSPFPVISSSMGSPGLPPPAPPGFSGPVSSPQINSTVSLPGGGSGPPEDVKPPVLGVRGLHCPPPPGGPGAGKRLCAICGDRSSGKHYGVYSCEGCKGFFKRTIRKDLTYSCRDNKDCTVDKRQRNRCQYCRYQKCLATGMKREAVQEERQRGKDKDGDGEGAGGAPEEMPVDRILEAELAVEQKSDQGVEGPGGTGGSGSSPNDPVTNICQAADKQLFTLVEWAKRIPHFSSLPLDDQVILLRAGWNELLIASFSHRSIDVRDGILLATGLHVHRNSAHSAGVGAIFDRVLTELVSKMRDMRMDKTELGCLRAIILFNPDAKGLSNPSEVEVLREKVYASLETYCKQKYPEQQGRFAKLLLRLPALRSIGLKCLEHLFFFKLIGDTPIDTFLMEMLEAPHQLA

Turning to `CC(=O)N1CCN(c2ccc(OC[C@H]3CO[C@](Cn4ccnc4)(c4ccc(Cl)cc4Cl)O3)cc2)CC1`, the half-maximal activity concentration (AC50) was 23.8 µM (active) in assay [1]; 31.9 µM (active) in assay [6]; 26.4 µM (active) in assay [7]; 25.2 µM (active) in assay [8]; 31.3 µM (active) in assay [9]. For the same compound, the compound was called inactive in assay [2], in [3], in [4] and in assay [5].

On to `CCO[Si](CCCNC(N)=O)(OCC)OCC`, for which the result in [10], in [11], in [1], in [12], in [3] and in assay [13] was inactive. In addition, the result in [14], in [4], in [5], in [6], in assay [7] and in assay [8] was inactive. Moreover, the outcome in assay [9] was inactive.

Turning to `Cc1cc(F)ccc1-c1cc(N2CC[C@@H](O)[C@H]2CO)ncc1N(C)C(=O)C(C)(C)c1cc(C(F)(F)F)cc(C(F)(F)F)c1`, the result in [15] and in assay [13] was inactive. For the same compound, the AC50 in assay [10] was 12.8 µM (active); in assay [1], 5.65 µM (active); in assay [2] it was 1.14 µM (active); in [4], 10.9 µM (active); in assay [5] it was 14.6 µM (active); in assay [6], 10 µM (active). In addition, the results for the AC50 in assay [7], in [8] and in assay [9] were 6.91 µM (active), 9.43 µM (active) and 9.76 µM (active), respectively.

Regarding `NC(=O)c1nc(-c2cccc(-c3cc(F)ccc3OCC(F)(F)C(F)(F)F)c2)n[nH]1`, the compound was called inactive in assay [15] and in assay [13]. Further, the AC50 in [1] was 32.4 µM (active); in assay [2], 8.71 µM (active); in assay [4], 34.9 µM (active); in assay [5], 38.8 µM (active); in assay [6], 35.3 µM (active); in [7], 29.3 µM (active). The AC50 was 22.6 µM (active) in assay [8] and 34.4 µM (active) in [9].

For the compound `O=c1ccc2ccccc2o1`, the compound was called inactive in assay [11], in assay [1], in assay [4], in [5], in assay [6] and in [7]. Moreover, the outcome in assay [8] and in [9] was inactive.

As for `C[C@]12CC[C@@H]3c4ccc(O)cc4CC[C@H]3[C@@H]1CCC2=O`, the outcome in assay [16], in assay [10], in [17], in [13], in [4] and in assay [5] was inactive. The outcome in assay [6], in [7], in assay [9] and in [18] was inactive. Besides, the concentration at half-maximal activity (AC50) in assay [1] is 20.7 µM (active); in assay [8] it was 31.7 µM (active).

For the compound `c1ccc2n[nH]nc2c1`, the compound was called inactive in [15], in assay [10], in assay [11], in assay [1], in assay [2] and in assay [17]. In addition, the result in [13], in assay [19], in assay [4], in assay [5], in assay [6] and in assay [7] was inactive. In addition, the outcome in assay [8] and in [9] was inactive.
